Our source for the outcome and AC50 values is PubChem BioAssay (EPA / NIEHS).

Assay [1] is described as follows: ATG_TGFb_CIS: Attagene CIS-FACTORIAL HepG2 Assay for human Transforming Growth Factor (TGF) (AID 2282967; active = hit-call score of the fitted dose curve at least 0.9, where 1 is the maximum; inactive = score below 0.9). As to conditions: HepG2 Attagene CIS TGFb reporter, mRNA transcription; actives raise or lower the signal. The method in brief:
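Bidirectional fitting relative to DMSO gave the endpoint. Underlying data: reporter mRNA from HepG2 cells carrying transiently transfected cis-regulated reporter constructs, harvested 24 h after dosing and analyzed by RT-PCR and capillary electrophoresis.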

Assay [2] addresses Nuclear receptor subfamily 1 group I member 3 (Homo sapiens) (UniProt Q14994). Nature of the assay: ATG_CAR_TRANS: Attagene TRANS-FACTORIAL HepG2 Assay for human Constitutive Androstane Receptor (CAR) (AID 2282969).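 Note: activators raise reporter mRNA above DMSO so AC50 marks induction.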 Conditions: HepG2 Attagene TRANS-FACTORIAL CAR reporter. The essentials:
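Transiently transfected HepG2, multiplex TRANS reporters (CAR-Gal4 chimera driving GAL4-UAS reporter). 24 h dosing. Readout: reporter transcript by RT-PCR + capillary electrophoresis, fluorescence intensity; positive direction vs DMSO.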

For assay [3], the target named is Estrogen receptor (Homo sapiens) (UniProt P03372). The experiment in a line: ATG_ERa_TRANS: Attagene TRANS-FACTORIAL HepG2 Assay for human Estrogen Receptor alpha (ERa) (AID 2282970). Conditions: HepG2 Attagene TRANS ERa GAL4 reporter, mRNA. The essentials: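 Gal4-fusion ERa transactivation, measured as reporter transcript level in transiently transfected HepG2 cells. Exposure 24 h; RT-PCR plus capillary electrophoresis with fluorescence detection.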

The target of assay [4] is X-box-binding protein 1 (Homo sapiens) (UniProt P17861). The experiment in a line: ATG_Xbp1_CIS: Attagene CIS-FACTORIAL HepG2 Assay for human X-box Binding Protein 1 (XBP1) (AID 2282972; active = hit-call score of the fitted dose curve at least 0.9, where 1 is the maximum; inactive = score below 0.9). As to conditions: HepG2 XBP1 cis-element reporter, Attagene multiplex; actives raise or lower the signal. The method in brief: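 Reporter transcripts were quantified by RT-PCR with fluorescent primer extension and capillary electrophoresis after 24 h chemical exposure. Cells: transiently transfected HepG2 carrying cis-regulated reporter constructs; data fitted bidirectionally relative to DMSO.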

Assay [5] addresses Oxysterols receptor LXR-alpha (Homo sapiens) (UniProt Q13133). Nature of the assay: ATG_LXRa_TRANS: Attagene TRANS-FACTORIAL HepG2 Assay for human Liver X Receptor alpha (LXRa) (AID 2282980). As to conditions: HepG2 Attagene TRANS reporter, LXRa transactivation. The method in brief: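 HepG2 cells transiently transfected with GAL4-UAS reporter units for chimeric NR-Gal4 proteins, exposed to chemicals for 24 h. Reporter mRNA quantified by RT-PCR and capillary electrophoresis; gain of signal fitted relative to DMSO.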

Assay [6] deals with Oxysterols receptor LXR-beta (Homo sapiens) (UniProt P55055). The experiment in a line: ATG_LXRb_TRANS: Attagene TRANS-FACTORIAL HepG2 Assay for human Liver X Receptor beta (LXRb) (AID 2282981). Conditions: HepG2 Attagene TRANS GAL4-LXRb reporter, mRNA. The method in brief: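 Multiplexed reporter assay, HepG2, 24 h dosing. Fluorescence of labelled RT-PCR products after capillary electrophoresis gives transcript level; positive fitting direction relative to DMSO.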

Assay [7] is described as follows: ATG_M_06_TRANS: Attagene TRANS-FACTORIAL HepG2 Assay for M06 Transcription Factor (Internal Marker) (AID 2282983). As to conditions: HepG2 Attagene TRANS M06 internal marker reporter. The method in brief:
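mRNA levels of a reporter transcript, quantified as FAM fluorescence on capillary electrophoresis, served as readout. HepG2 cells expressing exogenous GAL4-chimera reporter constructs were exposed for 24 h. Gain of signal over DMSO was evaluated.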

The target of assay [8] is Transcriptional activator Myb (Homo sapiens) (UniProt P10242). The experiment in a line: ATG_Myb_CIS: Attagene CIS-FACTORIAL HepG2 Assay for human Myeloblastosis (Myb) Proto-Oncogene Transcription Factor (AID 2282986; active = hit-call score of the fitted dose curve at least 0.9, where 1 is the maximum; inactive = score below 0.9). Conditions: HepG2 Attagene CIS-FACTORIAL Myb reporter transcription; actives raise or lower the signal. The method in brief: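 Using HepG2 liver cells bearing transiently transfected cis-promoter reporter constructs, the assay measures induction or loss of reporter mRNA after 24 hours of dosing. Detection used fluorescently labeled RT-PCR products separated by capillary electrophoresis.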

For assay [9], the target named is Nuclear respiratory factor 1 (Homo sapiens) (UniProt Q16656). Nature of the assay: ATG_NRF1_CIS: Attagene CIS-FACTORIAL HepG2 Assay for human Nuclear Respiratory Factor 1 (NRF1) Orphan Gene (AID 2282987; active = hit-call score of the fitted dose curve at least 0.9, where 1 is the maximum; inactive = score below 0.9). As to conditions: HepG2 NRF1 cis-element reporter, Attagene multiplex; actives raise or lower the signal. The essentials:
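Reporter mRNA induction or loss in HepG2 cells after 24 h dosing; cis-regulated reporter constructs report endogenous transcription-factor activity. Quantified by RT-PCR/capillary electrophoresis fluorescence, DMSO-referenced.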

Assay [10] is described as follows: ATG_GAL4_TRANS: Attagene TRANS-FACTORIAL HepG2 Assay for GAL4 (Internal Marker) (AID 2282976). As to conditions: HepG2 Attagene TRANS GAL4 internal marker reporter. The essentials: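 Background-control readout: GAL4-UAS reporter transcript in transiently transfected HepG2 cells after 24 h compound exposure. Measured by RT-PCR, 6-FAM primer extension, HpaI digest and capillary electrophoresis; gain-of-signal fit versus DMSO.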

The target of assay [11] is Glucocorticoid receptor (Homo sapiens) (UniProt P04150). The experiment in a line: ATG_GR_TRANS: Attagene TRANS-FACTORIAL HepG2 Assay for human Glucocorticoid Receptor (GR) (AID 2282978).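 Note: activators score as hits since higher reporter transcript over DMSO is fitted.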 Conditions: HepG2 Attagene TRANS GR reporter, mRNA transcription. The essentials:
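Transiently transfected HepG2 cells express chimeric NR-GAL4 proteins acting on GAL4-UAS reporter units. Compounds are applied for 24 h. mRNA induction over DMSO is measured by capillary electrophoresis.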

The target of assay [12] is Hepatocyte nuclear factor 4-alpha (Homo sapiens) (UniProt P41235). Nature of the assay: ATG_HNF4a_TRANS: Attagene TRANS-FACTORIAL HepG2 Assay for human Hepatocyte Nuclear Factor 4 alpha (HNF4a) (AID 2282982). Conditions: HepG2 HNF4a transactivation reporter, mRNA readout. The essentials:
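Endpoint reflects transcriptional activation of a GAL4-UAS reporter by an HNF4a-GAL4 chimera in transfected HepG2 cells, 24 h post-dosing. Fluorescence from RT-PCR products separated by capillary electrophoresis; DMSO baseline.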

Assay [13] can be described thus: ATG_M_32_TRANS: Attagene TRANS-FACTORIAL HepG2 Assay for M32 Transcription Factor (Internal Marker) (AID 2282984). Conditions: HepG2 Attagene TRANS M32 internal marker reporter. The method in brief: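 Internal-marker readout from a multiplexed transcription reporter panel. HepG2 cells were transfected with GAL4-UAS reporter units, treated 24 hours, and reporter transcript levels determined by fluorescence after RT-PCR and capillary separation.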

Assay [14] concerns the target Steroid hormone receptor ERR1 (Homo sapiens) (UniProt P11474). Nature of the assay: ATG_ERRa_TRANS: Attagene TRANS-FACTORIAL HepG2 Assay for human Estrogen-Related Receptor alpha (ERRa) (AID 2282971). Conditions: HepG2 Attagene TRANS reporter, ERRa transactivation. The method in brief:
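HepG2 cells transiently transfected with GAL4-UAS reporter units and chimeric NR-Gal4 constructs; after 24 hour compound incubation, reporter mRNA quantified by RT-PCR, fluorescent labelling and capillary electrophoresis, gain of signal versus DMSO.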

Assay [15] can be described thus: ATG_M_19_TRANS: Attagene TRANS-FACTORIAL HepG2 Assay for M19 Transcription Factor (Internal Marker) (AID 2282974). Conditions: HepG2 Attagene TRANS-FACTORIAL M19 internal marker reporter. The essentials:
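Multiplexed TRANS format: HepG2 liver cells bearing transient GAL4-UAS reporter units, chemical treatment 24 h, reporter transcripts quantified by RT-PCR plus capillary electrophoresis. DMSO defines baseline.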

The target in assay [16] is Bile acid receptor (Homo sapiens) (UniProt Q96RI1). The experiment in a line: ATG_FXR_TRANS: Attagene TRANS-FACTORIAL HepG2 Assay for Farnesoid X Receptor (FXR) (AID 2282979).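 Note: hits raise reporter mRNA above DMSO so AC50 marks FXR activation.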 As to conditions: HepG2 Attagene TRANS FXR-GAL4 reporter transcription. The essentials: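 HepG2 cells were transiently transfected with GAL4-UAS reporters driven by chimeric NR-Gal4 proteins and dosed for 24 h. Reporter mRNA was quantified by RT-PCR, fluorescent labelling, HpaI digestion and capillary electrophoresis, with gain of signal scored versus DMSO.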

Assay [17] has as its target Nuclear receptor subfamily 4 group A member 2 (Homo sapiens) (UniProt P43354). The experiment in a line: ATG_NURR1_TRANS: Attagene TRANS-FACTORIAL HepG2 Assay for human Nuclear Receptor Related Protein 1 (NURR1) (AID 2282985). As to conditions: HepG2 Attagene TRANS reporter, mRNA readout. The method in brief:
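Endpoint: reporter mRNA increase relative to DMSO. HepG2 cells transfected with reporter units, treated 24 h; RNA processed by RT-PCR, labelling, HpaI digestion and capillary electrophoresis.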

The target in assay [18] is Estrogen-related receptor gamma (Homo sapiens) (UniProt P62508). The experiment in a line: ATG_ERRg_TRANS: Attagene TRANS-FACTORIAL HepG2 Assay for human Estrogen-Related Receptor gamma (ERRg) (AID 2282977).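 Note: hits increase reporter signal over DMSO so potencies reflect activators.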 As to conditions: HepG2 Attagene TRANS reporter, ERRg transactivation. The essentials:
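Exogenous NR-Gal4 chimera activity measured as reporter transcript induction after 24 h in transiently transfected HepG2 cells. RNA reverse-transcribed, PCR-amplified, 6-FAM-labelled and resolved by capillary electrophoresis; increase over DMSO baseline.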

Assay [19] deals with Androgen receptor (Homo sapiens) (UniProt P10275). Nature of the assay: ATG_AR_TRANS: Attagene TRANS-FACTORIAL HepG2 Assay for human Androgen Receptor (AR) (AID 2282973). As to conditions: HepG2 Attagene TRANS-FACTORIAL AR reporter transcription. The method in brief: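 HepG2 cells transiently transfected with AR-Gal4 chimera and GAL4-UAS reporter units; chemical exposure 24 h. Reporter mRNA quantified by RT-PCR with fluorescent labelling and capillary electrophoresis; gain-of-signal fitted against DMSO.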

Inconclusive results are not listed. Calls of active or inactive are those of the source. Rule for the calls, unless noted: active = hit-call score of the fitted dose curve at least 0.9, where 1 is the maximum; inconclusive = response in the unintended direction; inactive = score below 0.9.

Sequence of X-box-binding protein 1 (Homo sapiens) (P17861 whole entry, looked up): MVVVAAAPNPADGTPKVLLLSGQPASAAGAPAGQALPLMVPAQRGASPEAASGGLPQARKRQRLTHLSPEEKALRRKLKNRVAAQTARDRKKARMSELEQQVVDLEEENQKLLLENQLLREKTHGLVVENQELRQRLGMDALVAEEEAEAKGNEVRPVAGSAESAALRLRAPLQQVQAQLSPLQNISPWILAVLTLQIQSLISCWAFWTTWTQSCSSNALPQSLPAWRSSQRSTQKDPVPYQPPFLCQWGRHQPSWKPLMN
Sequence of Transcriptional activator Myb (Homo sapiens) (P10242 whole entry, looked up): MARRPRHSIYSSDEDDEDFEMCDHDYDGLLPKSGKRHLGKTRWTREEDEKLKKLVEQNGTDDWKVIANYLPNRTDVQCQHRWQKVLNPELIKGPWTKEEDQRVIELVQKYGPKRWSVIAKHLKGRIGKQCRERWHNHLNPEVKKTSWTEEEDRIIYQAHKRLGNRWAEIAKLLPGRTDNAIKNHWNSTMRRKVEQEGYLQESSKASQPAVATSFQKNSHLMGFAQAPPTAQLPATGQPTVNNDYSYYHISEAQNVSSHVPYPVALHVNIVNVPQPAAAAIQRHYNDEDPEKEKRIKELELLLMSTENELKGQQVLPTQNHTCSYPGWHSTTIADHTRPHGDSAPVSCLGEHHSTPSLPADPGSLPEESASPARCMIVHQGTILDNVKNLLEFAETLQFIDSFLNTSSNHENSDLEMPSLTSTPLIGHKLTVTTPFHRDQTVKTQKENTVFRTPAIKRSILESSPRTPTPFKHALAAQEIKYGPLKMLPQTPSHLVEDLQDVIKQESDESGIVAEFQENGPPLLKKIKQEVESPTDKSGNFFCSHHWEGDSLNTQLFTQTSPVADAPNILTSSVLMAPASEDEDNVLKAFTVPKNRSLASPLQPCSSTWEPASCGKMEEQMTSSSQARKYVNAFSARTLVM
Sequence of Nuclear respiratory factor 1 (Homo sapiens) (Q16656 whole entry, looked up): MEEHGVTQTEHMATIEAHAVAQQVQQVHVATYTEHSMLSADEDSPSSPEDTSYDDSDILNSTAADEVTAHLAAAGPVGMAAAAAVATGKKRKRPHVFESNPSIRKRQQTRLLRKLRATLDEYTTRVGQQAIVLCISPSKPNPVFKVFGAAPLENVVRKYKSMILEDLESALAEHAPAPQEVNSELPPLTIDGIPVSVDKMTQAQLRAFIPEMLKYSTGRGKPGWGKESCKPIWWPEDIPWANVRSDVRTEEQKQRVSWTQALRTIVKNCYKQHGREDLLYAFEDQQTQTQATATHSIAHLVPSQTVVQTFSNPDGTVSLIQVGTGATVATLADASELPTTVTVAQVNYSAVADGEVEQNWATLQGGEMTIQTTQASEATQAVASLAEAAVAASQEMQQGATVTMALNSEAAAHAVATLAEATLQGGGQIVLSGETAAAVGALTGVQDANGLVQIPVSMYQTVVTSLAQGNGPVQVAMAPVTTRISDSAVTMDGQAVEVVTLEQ
Sequence of Hepatocyte nuclear factor 4-alpha (Homo sapiens) (P41235 whole entry, looked up, the tested form may be a part): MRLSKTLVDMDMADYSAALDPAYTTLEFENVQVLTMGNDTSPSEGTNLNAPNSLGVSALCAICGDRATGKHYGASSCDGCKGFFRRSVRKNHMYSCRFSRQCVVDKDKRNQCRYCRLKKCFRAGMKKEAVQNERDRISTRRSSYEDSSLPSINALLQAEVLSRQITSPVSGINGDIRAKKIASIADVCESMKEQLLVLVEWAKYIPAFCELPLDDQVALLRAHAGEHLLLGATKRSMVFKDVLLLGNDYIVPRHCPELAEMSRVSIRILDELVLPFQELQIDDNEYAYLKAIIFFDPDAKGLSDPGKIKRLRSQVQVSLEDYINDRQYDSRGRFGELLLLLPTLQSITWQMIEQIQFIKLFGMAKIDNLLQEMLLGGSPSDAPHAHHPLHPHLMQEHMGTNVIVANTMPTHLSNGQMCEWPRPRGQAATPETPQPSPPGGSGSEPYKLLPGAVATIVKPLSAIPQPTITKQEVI
Sequence of Oxysterols receptor LXR-beta (Homo sapiens) (P55055 whole entry, looked up, the tested form may be a part): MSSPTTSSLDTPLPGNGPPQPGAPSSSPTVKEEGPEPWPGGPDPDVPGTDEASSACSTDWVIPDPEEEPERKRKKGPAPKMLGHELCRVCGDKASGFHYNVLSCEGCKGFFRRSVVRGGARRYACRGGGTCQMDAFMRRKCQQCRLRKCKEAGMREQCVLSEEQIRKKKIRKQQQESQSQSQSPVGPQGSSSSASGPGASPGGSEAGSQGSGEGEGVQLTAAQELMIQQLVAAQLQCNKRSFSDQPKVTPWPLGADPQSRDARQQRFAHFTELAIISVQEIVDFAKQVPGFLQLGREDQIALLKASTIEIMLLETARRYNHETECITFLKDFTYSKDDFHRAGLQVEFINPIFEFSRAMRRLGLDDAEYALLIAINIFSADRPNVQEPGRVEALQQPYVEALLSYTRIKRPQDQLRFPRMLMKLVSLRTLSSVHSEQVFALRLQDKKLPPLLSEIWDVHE
Sequence of Estrogen receptor (Homo sapiens) (P03372 whole entry, looked up, the tested form may be a part): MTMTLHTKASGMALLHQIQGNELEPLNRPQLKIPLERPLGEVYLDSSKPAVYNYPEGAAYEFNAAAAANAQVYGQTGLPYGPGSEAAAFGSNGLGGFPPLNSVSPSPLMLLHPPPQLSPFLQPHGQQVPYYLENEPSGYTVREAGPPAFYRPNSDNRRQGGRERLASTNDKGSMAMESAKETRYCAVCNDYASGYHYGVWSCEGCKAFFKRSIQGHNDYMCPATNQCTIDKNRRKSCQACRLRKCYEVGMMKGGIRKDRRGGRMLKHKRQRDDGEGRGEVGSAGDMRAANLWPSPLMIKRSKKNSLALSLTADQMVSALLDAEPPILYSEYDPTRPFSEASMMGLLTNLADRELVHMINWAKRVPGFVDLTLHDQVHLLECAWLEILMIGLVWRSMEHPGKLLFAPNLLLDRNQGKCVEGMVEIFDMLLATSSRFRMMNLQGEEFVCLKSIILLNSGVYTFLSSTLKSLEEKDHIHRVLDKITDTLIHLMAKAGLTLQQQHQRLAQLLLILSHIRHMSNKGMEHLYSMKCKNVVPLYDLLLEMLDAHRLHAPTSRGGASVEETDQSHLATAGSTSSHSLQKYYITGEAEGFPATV
Sequence of Nuclear receptor subfamily 1 group I member 3 (Homo sapiens) (Q14994 whole entry, looked up, the tested form may be a part): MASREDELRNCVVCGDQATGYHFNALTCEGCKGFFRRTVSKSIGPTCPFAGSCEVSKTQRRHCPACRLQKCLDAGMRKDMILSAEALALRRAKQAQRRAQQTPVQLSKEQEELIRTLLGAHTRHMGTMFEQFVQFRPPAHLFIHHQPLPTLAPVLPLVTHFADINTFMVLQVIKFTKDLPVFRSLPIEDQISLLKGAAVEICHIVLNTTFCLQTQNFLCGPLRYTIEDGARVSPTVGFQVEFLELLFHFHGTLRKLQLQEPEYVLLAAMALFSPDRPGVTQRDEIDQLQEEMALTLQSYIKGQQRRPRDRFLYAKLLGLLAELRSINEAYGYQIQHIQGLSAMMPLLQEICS
Sequence of Oxysterols receptor LXR-alpha (Homo sapiens) (Q13133 whole entry, looked up, the tested form may be a part): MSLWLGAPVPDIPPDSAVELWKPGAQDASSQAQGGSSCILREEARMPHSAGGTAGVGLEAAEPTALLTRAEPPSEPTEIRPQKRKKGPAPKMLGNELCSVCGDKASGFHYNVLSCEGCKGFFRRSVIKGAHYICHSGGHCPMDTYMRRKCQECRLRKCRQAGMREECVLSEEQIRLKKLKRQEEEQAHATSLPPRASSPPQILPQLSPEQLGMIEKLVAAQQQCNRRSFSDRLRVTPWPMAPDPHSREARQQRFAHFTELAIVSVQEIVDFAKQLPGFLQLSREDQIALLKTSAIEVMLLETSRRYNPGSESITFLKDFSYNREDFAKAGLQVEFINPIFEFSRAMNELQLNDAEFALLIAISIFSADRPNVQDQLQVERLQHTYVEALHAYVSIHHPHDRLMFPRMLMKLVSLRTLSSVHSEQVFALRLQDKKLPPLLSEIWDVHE
Sequence of Bile acid receptor (Homo sapiens) (Q96RI1 whole entry, looked up, the tested form may be a part): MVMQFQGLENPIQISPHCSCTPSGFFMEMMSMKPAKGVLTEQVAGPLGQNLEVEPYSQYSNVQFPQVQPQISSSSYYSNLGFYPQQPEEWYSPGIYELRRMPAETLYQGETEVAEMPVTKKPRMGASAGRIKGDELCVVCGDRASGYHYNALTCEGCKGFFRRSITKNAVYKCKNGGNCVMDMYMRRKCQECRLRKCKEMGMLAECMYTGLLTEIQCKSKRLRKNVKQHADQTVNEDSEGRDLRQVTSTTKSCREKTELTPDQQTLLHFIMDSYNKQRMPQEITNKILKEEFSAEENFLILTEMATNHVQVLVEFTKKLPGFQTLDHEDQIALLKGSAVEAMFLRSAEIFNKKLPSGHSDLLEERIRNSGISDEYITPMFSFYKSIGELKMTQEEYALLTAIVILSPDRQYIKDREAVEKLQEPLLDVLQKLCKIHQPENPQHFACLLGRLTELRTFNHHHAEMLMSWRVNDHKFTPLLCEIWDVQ
Sequence of Nuclear receptor subfamily 4 group A member 2 (Homo sapiens) (P43354 whole entry, looked up): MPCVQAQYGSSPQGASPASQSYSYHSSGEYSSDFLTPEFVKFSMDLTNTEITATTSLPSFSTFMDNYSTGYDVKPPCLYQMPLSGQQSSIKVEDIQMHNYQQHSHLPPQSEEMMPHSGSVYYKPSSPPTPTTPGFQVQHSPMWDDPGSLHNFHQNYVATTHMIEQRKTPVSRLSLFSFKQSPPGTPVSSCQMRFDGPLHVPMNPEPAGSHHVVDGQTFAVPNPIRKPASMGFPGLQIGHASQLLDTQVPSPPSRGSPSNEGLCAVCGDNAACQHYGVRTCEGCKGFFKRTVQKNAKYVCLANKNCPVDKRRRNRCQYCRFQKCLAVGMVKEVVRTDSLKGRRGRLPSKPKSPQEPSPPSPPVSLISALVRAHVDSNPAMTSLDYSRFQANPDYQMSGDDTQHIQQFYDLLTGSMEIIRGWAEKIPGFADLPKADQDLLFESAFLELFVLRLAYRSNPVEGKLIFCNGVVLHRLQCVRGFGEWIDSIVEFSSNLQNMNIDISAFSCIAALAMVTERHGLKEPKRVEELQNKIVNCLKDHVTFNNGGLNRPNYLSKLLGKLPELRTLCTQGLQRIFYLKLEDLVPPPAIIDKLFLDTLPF

As to `CC(C)(c1ccccc1)c1cc(-n2nc3ccccc3n2)c(O)c(C(C)(C)c2ccccc2)c1`, the call in assay [1], in assay [2], in assay [3], in assay [4], in assay [5] and in assay [6] was inactive. Further, the result in assay [7], in assay [8] and in assay [9] was inactive.

Turning to `CC(C)CP(=S)(S)CC(C)C`, the compound was classed as inactive in assay [1], in assay [2], in assay [3], in [4], in assay [10] and in assay [11]. In addition, the call in assay [12], in assay [7], in assay [13], in assay [8] and in assay [9] was inactive.

For the compound `N#CCCC(Br)(C#N)CBr` (configuration not stated), the compound was classed as inactive in assay [1], in [3], in [14], in assay [15], in [16] and in [13]. Moreover, the result in assay [8] and in assay [9] was inactive. Moreover, the AC50 in assay [4] was 57.9 µM (active).

Consider `Oc1c(Br)cc(Br)cc1Br`, for which the AC50 in [1] was 156 µM (active); in assay [3] it was 5.59 µM (active); in [4] it was 42 µM (active). In addition, the result in assay [2], in assay [15], in assay [5], in assay [12], in [7] and in assay [13] was inactive. The call in assay [17], in assay [8] and in assay [9] was inactive.

Regarding `CCOP(=S)(OCC)Oc1ccc(Cl)cc1Cl`, the compound was classed as inactive in [1], in assay [2], in [4], in assay [15], in assay [5] and in assay [12]. The outcome in assay [7], in assay [13], in assay [17], in assay [8] and in assay [9] was inactive. Further, the AC50 in assay [3] was 7.91 µM (active).

On to `C1CCC(C2CCCCC2)CC1`, for which the result in [1], in assay [2], in [4], in assay [16], in assay [5] and in assay [6] was inactive. Besides, the outcome in [7], in assay [8] and in assay [9] was inactive. Moreover, the AC50 in [3] was 27.9 µM (active).

Take `CC(c1ccc(O)cc1)c1ccc(O)cc1`: the call in assay [1], in assay [2], in [14], in assay [15], in assay [18] and in assay [12] was inactive. Also, the call in [13], in assay [8] and in [9] was inactive. In [4], the concentration at half-maximal activity (AC50) is 130 µM (active).

`Oc1c(Cl)cc(Cl)cc1Cl`: the compound was called inactive in assay [1], in assay [2], in assay [4], in assay [6], in assay [7] and in assay [13]. Further, in assay [8], the compound was classed as inactive.

On to `COc1ccc([N+](=O)[O-])cc1O`, for which the result in assay [1], in [3], in [4], in [19], in assay [10] and in [11] was inactive. Further, the outcome in assay [16], in assay [5], in [7], in assay [13], in assay [8] and in assay [9] was inactive.

The term AC50 denotes the midpoint of the concentration-response curve, whichever way the signal moves.
